From PubChem BioAssay
Wnt bcat act = Wnt/beta-catenin pathway activation; Wnt/beta-catenin reporter cell assay, activator, plate reader; activation, % at 9.35 µM; actives 1.2% (n = 300,000); in the data active = activation above about 30%, passing the limit was not always enough;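 also: 0% = neutral control wells and 100% = positive control wells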
MITF TRPM1 HTS = activators of MITF-driven TRPM1 promoter activity in SK-MEL-5 cells. SK-MEL-5 TRPM1-promoter luciferase, 24 h; % of positive control, neutral wells = 0. activation, % at 12.5 µM. actives 0.75% (n = 300,000). AID 588334;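 active = mean activation of at least 80% with every replicate also reaching 80%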;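 also: 0% = neutral control wells and 100% = parthenolide positive control wells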
GSIS activator = GLuc luminescence reporter in INS-1E cells, primary screen for activators of glucose-dependent secretion of insulin; INS-1E GLuc reporter insulin secretion, 2-3 h; activation, % at 16.6 µM; actives 0.61% (n = 370,000); AID 743287;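 active = lowest replicate activation of at least 40%, so every replicate reaches that level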;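 also: 0% = median of neutral control wells and 100% = median of IBMX positive control wells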
Dyrk1A ADPGlo = inhibitors of rat Dyrk1A kinase; Q63470; ADP-Glo luminescence, NFATc1 peptide; inhibition, % at 12.5 µM; actives 0.43% (n = 310,000);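 also: plate controls were vehicle with enzyme for no effect and no enzyme for full effect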
NSD2 inh = NSD2 (human) methyltransferase inhibition. O96028. inhibition, % at 12.5 µM. AID 743445. NSD2 peptide methylation, AlphaScreen, 120 min. actives 0.54% (n = 310,000)
Target sequence (O96028 whole entry, looked up): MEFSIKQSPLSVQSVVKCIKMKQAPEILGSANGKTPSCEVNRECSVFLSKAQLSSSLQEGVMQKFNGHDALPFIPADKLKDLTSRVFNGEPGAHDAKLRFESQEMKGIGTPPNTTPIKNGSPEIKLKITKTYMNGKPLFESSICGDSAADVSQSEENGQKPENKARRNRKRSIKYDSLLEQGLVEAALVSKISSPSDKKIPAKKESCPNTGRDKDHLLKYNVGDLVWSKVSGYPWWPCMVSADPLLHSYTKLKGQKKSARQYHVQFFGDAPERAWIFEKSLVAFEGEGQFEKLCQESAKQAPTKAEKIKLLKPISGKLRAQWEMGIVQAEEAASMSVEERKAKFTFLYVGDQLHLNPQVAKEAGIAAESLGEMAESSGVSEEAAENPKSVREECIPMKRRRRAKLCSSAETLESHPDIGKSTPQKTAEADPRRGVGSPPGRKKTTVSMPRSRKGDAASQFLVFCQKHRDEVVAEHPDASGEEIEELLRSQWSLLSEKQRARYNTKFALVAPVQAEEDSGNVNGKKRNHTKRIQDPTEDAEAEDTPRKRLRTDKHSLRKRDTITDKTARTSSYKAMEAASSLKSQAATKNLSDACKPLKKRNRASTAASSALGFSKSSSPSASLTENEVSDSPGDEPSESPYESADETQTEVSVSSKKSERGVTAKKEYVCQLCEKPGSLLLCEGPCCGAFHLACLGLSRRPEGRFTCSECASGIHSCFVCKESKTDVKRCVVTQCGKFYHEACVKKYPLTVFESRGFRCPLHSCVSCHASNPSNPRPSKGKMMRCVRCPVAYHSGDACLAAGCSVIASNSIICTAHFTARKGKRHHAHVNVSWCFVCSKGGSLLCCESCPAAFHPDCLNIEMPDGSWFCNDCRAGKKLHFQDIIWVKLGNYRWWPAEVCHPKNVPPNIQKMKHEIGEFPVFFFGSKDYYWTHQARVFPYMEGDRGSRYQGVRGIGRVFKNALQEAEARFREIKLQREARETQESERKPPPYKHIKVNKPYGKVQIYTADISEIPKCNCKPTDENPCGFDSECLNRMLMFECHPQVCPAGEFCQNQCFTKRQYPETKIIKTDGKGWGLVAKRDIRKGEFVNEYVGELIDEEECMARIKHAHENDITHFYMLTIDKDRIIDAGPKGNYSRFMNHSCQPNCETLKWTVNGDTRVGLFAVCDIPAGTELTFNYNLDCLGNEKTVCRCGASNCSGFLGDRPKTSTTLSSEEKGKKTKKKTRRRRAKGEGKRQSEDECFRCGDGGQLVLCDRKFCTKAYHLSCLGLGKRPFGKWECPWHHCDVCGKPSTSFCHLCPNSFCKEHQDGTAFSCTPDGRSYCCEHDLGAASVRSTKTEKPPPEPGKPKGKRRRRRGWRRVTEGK
miR122 inh = inhibitors of miR-122 in Huh7 cells | activation (reporter increase), % at 12.5 µM | actives 0.3% (n = 340,000) | Huh7 miR-122 Renilla luciferase sensor, 48 h; neutral wells = 0, positive control = 100;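 active = mean replicate activation score at least 90 and every replicate individually at or above 90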;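 also: higher luciferase means less miR-122 activity so hits act as miR-122 inhibitors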
Dyrk1A artifact = counter-screen for Dyrk1A inhibitors: ADP-Glo luciferase artifacts; shares compounds with Dyrk1A ADPGlo; ADP-Glo luciferase artifact assay, no Dyrk1A, luminescence; AC50, µM (series often up to 12 µM), inactives show at the top dose activity change, negative = inhibition; 1,300 tested, under 10 active; AID 588348;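 active = fitted half-maximal dose AC50 no more than ten times the top valid tested dose, with luminescence dropping as dose rises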
* hit, by the source's call; · = no result shown; ! = repeats disagree; [ ] = dose if it differs, or a comment. An excerpt weighted towards active compounds, which were near 2.4% of everything screened. Rule as the data show it, unless noted: active = inhibition above about 50%; inactive = the rest.

SMILES	Wnt bcat act	MITF TRPM1 HTS	GSIS activator	Dyrk1A ADPGlo	NSD2 inh	miR122 inh	Dyrk1A artifact
CCOCCOc1nc2c(c(=O)n(C)c(=O)n2C)n1Cc1ccc(C)cc1	-2.2	-6.6	8.5	60.0*	·	3.4	9.4%
Cc1ccsc1C(=O)N1CCc2ccccc2C1	7.2	32.4	9.1	20.5	2.3	-3.8	·
CCSc1nnc(NC(=O)c2ccc3c(c2)OCO3)s1	·	62.8	9.6	-2.1	-2.7	10.6	·
COC(=O)c1oc2ccc(OC)cc2c1N	·	45.3	·	69.6*	0.7	7.9	10.5%
CC(C)=CC(=O)N1CCC(N2CCC(C(=O)N3CCOCC3)CC2)CC1	1.3	-8.7	5.1	0.5	-1.4	-0.3	·
Cc1noc(C)c1S(=O)(=O)Nc1ccc2c(c1)CC(=O)N([C@@H](C)CO)C[C@@H](C)[C@@H](CN(C)Cc1ccc3c(c1)OCO3)O2	·	·	8.6	·	·	-8.6[16.7 µM]	·
CO[C@H](CN(C)C(=O)c1ccc2c(c1)OCO2)[C@@H](C)CN([C@H](C)CO)S(=O)(=O)c1ccccc1	·	·	16.8	·	·	·	·
O=C(Nc1ccc(Cl)cc1)N1C[C@@H]2[C@H](c3ccccc31)[C@H](CO)N2CC1CCCC1	·	·	-43.5	·	·	50.0[16.7 µM]	·
C[C@H](CO)N1C[C@H](C)[C@H](CN(C)Cc2ccccc2)OCCCC[C@H](C)Oc2ccc(NC(=O)NC3CCCCC3)cc2C1=O	·	·	-12.3	·	·	10.5[16.7 µM]	·
Cc1ccc(SCc2cc(-c3ccc(Cl)cc3)no2)cc1	·	-4.2	·	-3.9	0.6	-4.4	·
COc1ccc2nc(-n3c(O)c(C4=c5ccccc5=NC4=O)[nH]c3=S)sc2c1	3.9	-8.4	-6.1	63.0*	2.8	-5.5	7.9%
O=C(O)c1ccc(-c2ccc(/C=c3/sc4nc5ccccc5n4c3=O)o2)cc1Cl	2.1	11.9	8.9	53.9*	·	·	10.8%
Nc1[nH]n2c(=O)cc(-c3ccccc3)nc2c1N=Nc1ccc(S(N)(=O)=O)cc1	-5.7	-5.1	-7.5	64.1*	2.2	·	7.0%
CCN(CC)c1ccc(C(=O)O)cc1	-8.3	2.9	-1.7	12.3	1.0	·	·
CN(C)S(=O)(=O)c1ccc(Cl)c(C(=O)Nc2cccc3ncccc23)c1	-3.0	-0.9	1.9	85.2*	-3.3	-7.5	7.3%
O=C(c1ccc(F)cc1)c1ccc(N2CCCC2)cc1	5.1	54.5	·	4.4	-2.9	3.0	·
C[C@H](CO)N1C[C@H](C)[C@H](CN(C)C)Oc2ccc(NC(=O)Cc3ccccc3)cc2C1=O	·	·	0.2	·	·	-4.6[16.7 µM]	·
Oc1ccc2c(c1)oc1cc(O)ccc12	·	6.0	·	89.8*	·	-11.9	10.9%
CC1OC(OCC2OC(Oc3c(-c4ccc(O)cc4)oc4cc(O)cc(O)c4c3=O)C(O)C(O)C2O)C(O)C(O)C1O (centres undefined)	-1.5	6.8	-7.6	53.0*	·	4.7	7.9%
CCC(=O)Nc1cccc2cccnc12	17.5	12.7	-5.0	-4.4	0.9	3.1	·
O=C(O)CSc1nnc(Cc2ccccc2)n1-c1ccccc1	1.9	2.0	·	-5.8	-58.2	-15.7	·
O=C(O)COc1ccc2occ(C(=O)c3ccccc3)c2c1	5.5	15.5	·	66.0*	-5.0	-8.7	7.8%
COc1cccc(Cn2nnc(C(=O)NCCc3ccc(Cl)cc3)c2N)c1	-1.7	5.2	-8.1	56.3*	·	·	8.8%
CNC[C@H]1Oc2ccc(NS(=O)(=O)c3ccc(C)cc3)cc2C(=O)N([C@@H](C)CO)C[C@@H]1C	·	·	-3.0	·	·	-1.3[16.7 µM]	·
COc1ccc(NC(=O)Nc2ccc3c(c2)C(=O)N([C@H](C)CO)C[C@@H](C)[C@@H](CN(C)Cc2ccc(Oc4ccccc4)cc2)O3)cc1	·	·	-6.9	·	·	14.0[16.7 µM]	·
O=C(O)c1ccc(-n2cc(-c3cc4ccccc4oc3=O)[nH]c2=S)cc1	-3.0	23.8	19.0	66.6*	6.2	·	9.2%
O=c1c2c(O)cc(O)cc2oc2ccc(O)c(O[C@@H]3O[C@H](CO)[C@@H](O)[C@H](O)[C@H]3O[C@H]3O[C@H](CO)[C@@H](O)[C@H](O)[C@H]3O)c12	-0.9	5.0	14.7	78.8*	·	-1.9	10.3%
CCC(=O)N1CC[C@@H]2[C@H]1c1cc(C#Cc3ccccc3F)ccc1N[C@@H]2CO	·	·	-0.5	·	·	-7.8[16.7 µM]	·
O=C(C[C@@H]1C[C@@H]2c3cc(NC(=O)C4CCC4)ccc3O[C@@H]2[C@@H](CO)O1)NCc1ccccc1F	·	·	14.3	·	·	-0.6[16.7 µM]	·
CC1CCC(C(C)C)C2=C1C(C#N)(C#N)C(C#N)(C#N)C(c1ccccc1)N2 (centres undefined)	-1.6	0.2	·	54.2*	4.9	-2.3	7.1%
